The values that follow come from PubChem BioAssay (NCI).

Assay in all cases: NCI-60 one-dose screen, 48 h (100 = growth as untreated, 0 = no growth, -100 = all killed)
What all share (settings): 10 µM unless noted

Assay [1] concerns DU-145 prostate.
Assay [2] relates to K-562 leukemia.
The subject of assay [3] is MALME-3M melanoma.
Assay [4] relates to MDA-MB-231 breast.
The test system of assay [5] is RXF 393 renal.
Assay [6] has as its system SF-268 CNS.
For assay [7], the system named is SF-295 CNS.
The test system of assay [8] is SF-539 CNS.
The subject of assay [9] is UACC-257 melanoma.
The subject of assay [10] is M14 melanoma.

“And” between values parts separate entries of the source, which are not always exact repeats. Equal values may be shown once. The panel holds about 83,000 compounds, 20% with a hit somewhere; the sample as a whole holds those more often.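 Each cell line was grown in a 96-well plate and treated with one concentration of compound for 48 hours. Values below 10 were considered active.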 Where a structure was tested more than once in an assay, its records may differ in their call. The source made the active and inactive calls.

Regarding `Cc1ccc(NCSc2ccc(Cl)cc2)cc1`, the growth is 93.2% (inactive) and 95.4% (inactive) in assay [1]; 74.1% (inactive) and 80.2% (inactive) in assay [2]; 115% (inactive) and 92.6% (inactive) in [3]; 58.7% (inactive) and 59.7% (inactive) in assay [4]; 100% (inactive) and 111% (inactive) in assay [5]; 63.9% (inactive) and 57.2% (inactive) in assay [6]. The growth is 85.8% (inactive) in assay [7]; 65% (inactive) and 69.6% (inactive) in assay [8]; 70.7% (inactive) and 86.5% (inactive) in assay [9]; 76% (inactive) and 89% (inactive) in assay [10].

Regarding `Cn1c(=O)n(-c2ccc(C(C)(C)C#N)cc2)c2c3cc(-c4cnc5ccccc5c4)ccc3ncc21`, the growth was 15.3% (inactive) and 6.2% (active) in [1]; 10.2% (inactive) and 10.6% (inactive) in [2]; -14.1% (active) and -14.8% (active) in [3]; 19.3% (inactive) and 20% (inactive) in assay [4]; -22.6% (active) and -17.3% (active) in assay [5]; 11.2% (inactive) and 7.46% (active) in [6]. For the same compound, the growth in assay [7] was -20.4% (active) and -4.51% (active); in [8], -30.1% (active) and -17.4% (active); in assay [9], -9.78% (active) and -14.4% (active); in assay [10], 7.18% (active) and 0.962% (active).

As for `CC1(C)[C@@H](OC(=O)CCC(=O)O)CC[C@]2(C)[C@H]3C(=O)C=C4[C@@H]5C[C@@](C)(C(=O)O)CC[C@]5(C)CC[C@@]4(C)[C@]3(C)CC[C@@H]12`, the growth was 101% (inactive) and -1.77% (active) in assay [1]; 92.3% (inactive) and 5.05% (active) in [2]; 108% (inactive) and -65.4% (active) in assay [3]; 110% (inactive) and -5.44% (active) in assay [4]; 125% (inactive) and -88.8% (active) in assay [5]; 96.1% (inactive) and -27% (active) in assay [6]. Besides, the growth in assay [7] was 106% (inactive) and -51.1% (active); in [8] it was 99.9% (inactive) and -73% (active); in [9], 99.2% (inactive) and -46.5% (active); in assay [10] it was 103% (inactive) and -12.8% (active).

As for `COC(=O)/C=C/c1cc(O)c2c(c1)C(C(=O)OC)C(c1ccc(O)c(O)c1)O2` (stereo not given), the growth in assay [1] was 11.7% (inactive) and 7.05% (active); in [2], 9.16% (active) and 9.69% (active); in assay [3], 72.1% (inactive) and 69% (inactive); in assay [4] it was 13.5% (inactive) and 18% (inactive); in [5], 55.9% (inactive) and 30% (inactive); in assay [6], 34.1% (inactive) and 28.5% (inactive). The growth in [7] was 19.2% (inactive) and 22.4% (inactive); in assay [8], 5.8% (active) and 3.46% (active); in assay [9], 62.4% (inactive) and 60.6% (inactive); in [10], 2.19% (active) and 6.67% (active).

In the case of `N/C(=N\N=C\c1ccc2c(c1)OCO2)N/N=C\c1ccc2c(c1)OCO2`, the growth is 110% (inactive) and 83.9% (inactive) in assay [1]; 90.1% (inactive) in [2]; 92.7% (inactive) in [3]; 107% (inactive) and 90.4% (inactive) in [4]; 110% (inactive) in assay [5]; 101% (inactive) and 76.2% (inactive) in assay [6]. Besides, the growth is 114% (inactive) and 121% (inactive) in assay [7]; 109% (inactive) and 113% (inactive) in assay [8]; 110% (inactive) and 97% (inactive) in assay [9]; 100% (inactive) and 59.7% (inactive) in assay [10].

For the compound `Cc1ccc(S(=O)(=O)Nc2ccc3cc([N+](=O)[O-])ccc3c2[N+](=O)[O-])cc1`, the growth in [1] was 90.9% (inactive) and 106% (inactive); in assay [2], 81.8% (inactive) and 29% (inactive); in [3] it was 62.6% (inactive) and 90.9% (inactive); in assay [4] it was 98.8% (inactive) and 95.1% (inactive); in assay [5], 93.2% (inactive) and 102% (inactive); in assay [6], 81.8% (inactive) and 94.8% (inactive). In addition, the growth is 38.9% (inactive) and 53.1% (inactive) in assay [7]; 89.8% (inactive) and 111% (inactive) in [8]; 82.3% (inactive) and 97% (inactive) in assay [9]; 95.5% (inactive) and 95% (inactive) in [10].

As to `Cc1nn(-c2ccc(Cl)cc2)c2ncnc(N/N=C/c3ccccc3O)c12`, the growth in [1] was 19.1% (inactive) and 21% (inactive); in [2] it was 18.5% (inactive) and 14.7% (inactive); in assay [3] it was 48.7% (inactive) and 0.643% (active); in assay [4], 32.6% (inactive) and 32.4% (inactive); in assay [5], 25.7% (inactive) and 14.5% (inactive); in assay [6], 9.67% (active) and 7.69% (active). For the same compound, the growth in assay [7] is 24.5% (inactive) and 10% (inactive); in assay [8], 14% (inactive) and 4.62% (active); in [9], -3.7% (active) and 9.92% (active); in [10] it was 0.303% (active).

On to `Cn1cnc([N+](=O)[O-])c1Sc1ncnc2nc[nH]c12`, for which the growth in [1] is 44.5% (inactive); in [2], 20.4% (inactive) and 23.6% (inactive); in [3], 75.5% (inactive) and 93.8% (inactive); in [4], 31.3% (inactive) and 57.8% (inactive); in assay [5] it was 79.5% (inactive) and 94.4% (inactive); in [6], 69.1% (inactive) and 49.2% (inactive). In addition, the growth in [7] was 33.5% (inactive) and 31.1% (inactive); in assay [8], 37.8% (inactive) and 33.3% (inactive); in [9], 73.4% (inactive) and 98.4% (inactive); in assay [10], 30.3% (inactive) and 21.4% (inactive).

`Cc1nnc(NC/C=C/c2ccccc2)s1`: the growth in assay [1] is 104% (inactive) and 106% (inactive); in assay [2] it was 87.9% (inactive) and 94.2% (inactive); in assay [3], 99.6% (inactive); in assay [4], 105% (inactive) and 120% (inactive); in assay [5], 102% (inactive); in assay [6], 102% (inactive) and 97.3% (inactive). Moreover, the growth in [7] was 99.7% (inactive); in [8], 109% (inactive) and 101% (inactive); in assay [9], 96.9% (inactive); in assay [10], 101% (inactive) and 104% (inactive).

For `O=C1c2ccccc2C(=O)c2c(NCCNCCO)ccc(NCCNCCO)c21`, the growth was -41.7% (active) and 24.3% (inactive) and 14% (inactive) in assay [1]; 135% (inactive) and 24.8% (inactive) and 7.96% (active) in assay [2]; -15.3% (active) and 45.8% (inactive) and 46.7% (inactive) in [3]; -6.87% (active) and 11.3% (inactive) and 12.1% (inactive) in assay [4]; 0.645% (active) in assay [5]; -16.6% (active) and 4.52% (active) and -6.95% (active) in assay [6]. Further, the growth in assay [7] was -21.5% (active) and 7.17% (active); in assay [8], -17% (active) and 29.6% (inactive) and 19.9% (inactive); in assay [9] it was 72.2% (inactive) and 89.1% (inactive) and 82.5% (inactive); in [10] it was 10.7% (inactive) and 47.4% (inactive) and 33.9% (inactive).

For `O=C(N/N=C/c1ccc2c(c1)OCO2)c1ccncc1`, the growth is 114% (inactive) and 113% (inactive) in [1]; 106% (inactive) in assay [2]; 110% (inactive) and 82.1% (inactive) in [3]; 94.5% (inactive) and 108% (inactive) in [4]; 114% (inactive) and 103% (inactive) in assay [5]; 109% (inactive) and 102% (inactive) in assay [6]. Further, the growth was 113% (inactive) and 107% (inactive) in [7]; 101% (inactive) and 123% (inactive) in assay [8]; 92.9% (inactive) and 112% (inactive) in assay [9]; 105% (inactive) and 103% (inactive) in assay [10].

Turning to `NCCSC(C[N+](=O)[O-])c1ccccc1Cl` (stereo not given), the growth in assay [1] is 37.6% (inactive); in assay [2] it was -48.3% (active); in assay [3], 98.8% (inactive); in assay [4] it was 115% (inactive); in [5] it was 11% (inactive); in [6], 84.8% (inactive). Moreover, the growth was 101% (inactive) in [7], 94.6% (inactive) in assay [8], -3.93% (active) in [9] and 74.4% (inactive) in assay [10].

As for `Clc1ccc(NC(Nc2ccc(Cl)cc2)C(Cl)(Cl)Cl)cc1`, the growth in [1] is 112% (inactive) and 100% (inactive); in assay [2], 17.7% (inactive) and 43.8% (inactive); in assay [3] it was 101% (inactive) and 114% (inactive); in assay [4] it was 87.3% (inactive) and 116% (inactive); in assay [5], 111% (inactive) and 113% (inactive); in [6] it was 87.7% (inactive) and 90.5% (inactive). Further, the growth in assay [7] is 90.3% (inactive) and 97% (inactive); in assay [8] it was 110% (inactive) and 100% (inactive); in [9] it was 90.1% (inactive) and 99.6% (inactive); in [10], 71.1% (inactive) and 82.3% (inactive).

Consider `O=C(c1ccc(Cl)cc1)C(NCCO)c1ccc(Cl)cc1` (stereo not given), for which the growth is 108% (inactive) and 109% (inactive) in [1]; 90.3% (inactive) and 105% (inactive) in assay [2]; 90.2% (inactive) and 102% (inactive) in [3]; 96.3% (inactive) and 97.8% (inactive) in assay [4]; 94.9% (inactive) and 108% (inactive) in assay [5]; 99% (inactive) and 85.8% (inactive) in assay [6]. The growth in [7] is 96.8% (inactive) and 103% (inactive); in [8] it was 114% (inactive) and 103% (inactive); in [9], 100% (inactive) and 101% (inactive); in [10], 101% (inactive) and 104% (inactive).
